Measurements from PubChem BioAssay (NCATS).
“And” between values parts separate entries of the source, which are not always exact repeats. Equal values may be shown once. Results filed as inconclusive are left out. A call without a number means that no potency is given here. The source made the active and inactive calls. Unless noted, the call rests on the fitted dose curve; in most records, active means well fitted curve in the direction sought with a large enough effect; inconclusive means small, poorly fitted or top-dose-only effect, or another doubt; inactive means no such curve, though single readings can be large; an effect the other way counts as inactive or inconclusive.

Legend:
[1] = qHTS for compounds that reverse cellular toxicity of Amyloid beta (A-beta) peptide in yeast: LOPAC Validation Assay (AID 720559)
Summary of the method: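 OD600 growth readout after 48 hr at 30 C; A-beta-toxic yeast plus pinned compounds in medium. Normalization: DMSO = negative, equimolar FeCl3 + clioquinol = positive.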

[2] = qHTS for Activators of Parkin Expression: LOPAC Validation Assay (NLuc Reporter) (AID 720572)
Summary of the method: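 Neuronal line stably carrying a FLuc/NLuc coincidence reporter under the Parkin promoter, seeded 24 h, then dosed in 7-point series for 24 h at 37 C. NLuc luminescence read after FLuc; normalized to DMSO and positive control (100%).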

[3] = qHTS for Activators of Parkin Expression: LOPAC Validation Assay (FLuc Reporter) (AID 720573)
Summary of the method: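 FLuc luminescence read-out from a neuronal line expressing a Parkin-promoter-driven coincidence reporter. Cells treated 24 h at 37 C, 5% CO2 with compounds at 7 concentrations; signal increase normalized to DMSO and positive control.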

[4] = biological target: T1, Hexokinase-4 (Homo sapiens) + Glucokinase regulatory protein (Homo sapiens) (UniProt P35557+Q14397); assay: qHTS assay for inhibitors of recombinant human GCK-GKRP interaction: Diaphorase-coupled assay (AID 743205)
T1 sequence (P35557 whole entry, looked up): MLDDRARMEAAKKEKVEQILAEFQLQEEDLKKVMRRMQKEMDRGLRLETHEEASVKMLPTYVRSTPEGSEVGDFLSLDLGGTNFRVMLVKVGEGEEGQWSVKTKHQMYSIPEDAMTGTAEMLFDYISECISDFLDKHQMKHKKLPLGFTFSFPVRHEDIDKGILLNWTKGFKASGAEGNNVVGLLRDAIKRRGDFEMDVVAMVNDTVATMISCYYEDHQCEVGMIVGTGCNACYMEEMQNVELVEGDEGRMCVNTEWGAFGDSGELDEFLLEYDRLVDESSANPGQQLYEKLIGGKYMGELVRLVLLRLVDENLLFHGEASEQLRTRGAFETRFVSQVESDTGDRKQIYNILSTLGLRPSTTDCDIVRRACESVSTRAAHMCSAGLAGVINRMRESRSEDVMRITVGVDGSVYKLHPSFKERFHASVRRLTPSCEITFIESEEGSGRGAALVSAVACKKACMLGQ
T1 sequence (Q14397 whole entry, looked up): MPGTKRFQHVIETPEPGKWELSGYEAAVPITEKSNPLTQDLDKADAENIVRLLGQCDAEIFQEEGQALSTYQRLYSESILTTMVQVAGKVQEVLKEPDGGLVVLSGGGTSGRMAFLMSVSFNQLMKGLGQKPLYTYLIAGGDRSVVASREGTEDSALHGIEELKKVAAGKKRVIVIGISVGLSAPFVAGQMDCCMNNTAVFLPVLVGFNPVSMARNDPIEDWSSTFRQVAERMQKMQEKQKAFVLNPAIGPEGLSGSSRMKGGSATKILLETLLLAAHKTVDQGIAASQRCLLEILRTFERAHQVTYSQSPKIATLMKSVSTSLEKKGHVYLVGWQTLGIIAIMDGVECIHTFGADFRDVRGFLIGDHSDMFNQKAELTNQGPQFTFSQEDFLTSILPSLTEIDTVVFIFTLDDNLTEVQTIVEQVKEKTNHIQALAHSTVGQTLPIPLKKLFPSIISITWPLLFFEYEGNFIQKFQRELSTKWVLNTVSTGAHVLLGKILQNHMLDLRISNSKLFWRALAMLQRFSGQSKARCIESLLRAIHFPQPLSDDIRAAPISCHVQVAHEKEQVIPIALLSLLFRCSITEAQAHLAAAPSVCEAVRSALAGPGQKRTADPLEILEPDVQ
Summary of the method: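 Resorufin fluorescence (525/590 nm), read each minute over 30 min, reports GCK activity coupled via G6PDH and diaphorase. Reaction: 10 nM GST-GCK, 10 nM FLAG-GKRP, 5 mM glucose, 0.4 mM ATP, 0.15 mM NADP+, 0.1 mM resazurin.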

[5] = biological target: T1, Hexokinase-4 (Homo sapiens) + Glucokinase regulatory protein (Homo sapiens); assay: qHTS assay for inhibitors of recombinant human GCK-GKRP interaction: ADP-Glo assay (AID 743206)
Summary of the method: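 GST-GCK and FLAG-GKRP (15 nM each in the dispensed mix, with 2 uM S6P) react with 0.4 mM ATP and 5 mM glucose (final) in Hepes pH 7.6 for 60 min at room temperature. ADP is measured by ADP-Glo luminescence.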

[6] = biological target: T1, Hexokinase-4 (Homo sapiens) + Glucokinase regulatory protein (Homo sapiens); assay: qHTS assay for inhibitors of recombinant human GCK-GKRP interaction: HTRF assay (AID 743207)
Summary of the method: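 HTRF read-out (ex 320 nm; 615/665 nm emission) after 60 min RT equilibration of 5 nM GST-GCK, 5 nM FLAG-GKRP, 2 uM S6P, compound and anti-FLAG/anti-GST detection antibodies; signal normalized between DMSO wells with and without GCK.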

[7] = qHTS Assay for Identifying Gametocytocidal Compounds (AID 743244); further: potency means the concentration at half of the fitted maximal effect;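 on max response: actives lower the fluorescent signal which means gametocytes are killed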; settings: P. falciparum 3D7 stage III-V gametocytes, alamarBlue, 72 h; max response: stronger effect = lower value
Summary of the method: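 Compounds are pinned into medium, gametocytes (stage III–V, 3D7, 20,000 cells/well) added, and plates held 72 h at 37 °C in 5% CO2. AlamarBlue follows for 24 h before fluorescence reading.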

[8] = qHTS profiling of the MIPE4 collection as inhibitors of Plasmodium falciparum (3D7) proliferation (AID 743344; call rule not given here); settings: P. falciparum 3D7 in erythrocytes, SYBR Green DNA fluorescence, 72 h; at 28.5 µM (top of the series) unless noted
Summary of the method: (§1)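 Erythrocytes infected with P. falciparum (0.3% parasitemia, 2.5% hematocrit) incubated with compounds 72 h at 37 C, 5% CO2. Lysis with saponin/Triton buffer containing SYBR Green I, overnight at room temperature in the dark; DNA fluorescence (485/535 nm) normalised to 0.29 uM artemisinin and DMSO.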

[9] = qHTS profiling of the MIPE4 collection as inhibitors of Plasmodium falciparum (DD2) proliferation (AID 743345; call rule not given here); settings: P. falciparum Dd2 in erythrocytes, SYBR Green DNA, 72 h; at 28.5 µM (top of the series) unless noted
Summary of the method: as §1

[10] = qHTS profiling of the MIPE4 collection as inhibitors of Plasmodium falciparum (DD2) proliferation (Rep 2) (AID 743346; call rule not given here); settings: P. falciparum Dd2 in erythrocytes, SYBR Green DNA, 72 h; at 28.5 µM (top of the series) unless noted
Summary of the method: as §1

[11] = qHTS profiling of the MIPE4 collection as inhibitors of Plasmodium falciparum (HB3) proliferation (AID 743347; call rule not given here); settings: P. falciparum HB3 in erythrocytes, SYBR Green DNA, 72 h; at 28.5 µM (top of the series) unless noted
Summary of the method: as §1

[12] = High-throughput drug toxicity screening in the BPDCN cell line Gen2.2 (AID 1224824; call rule not given here;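 further: cells exposed to compounds for 48 h before reading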); settings: Gen2.2 BPDCN cells; at 45.8 µM (top of the series) unless noted
Summary of the method: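 CellTiter-Glo luminescence after 48 h compound exposure of Gen2.2 cells; percent activity set with DMSO as 100% and bortezomib (9.2 uM final) as 0%. Cells seeded at 500 per well, RPMI + 10% FBS, 37 °C.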

[13] = qHTS assay for small molecule agonists of the antioxidant response element (ARE) signaling pathway measured by Nrf2-dependant transcriptional activity (AID 720636; active means well fitted curve in the direction sought with a large enough effect in the repeat runs; an effect the other way counts as inactive or inconclusive;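 further: HepG2 cells with an ARE-driven luciferase reporter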)
Summary of the method: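 First, ARE-luc HepG2 cells attached for 6 hr at 37 C in 1% dialyzed FBS medium. Next, compound or DMSO was added and incubated 16 hr. Finally, ONE-Glo reagent was added and luminescence measured after 30 min.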

[14] = qHTS assay for small molecule antagonists of the retinoid-related orphan receptor gamma (ROR-gamma) signaling pathway - cell viability counter screen (AID 720652; active means well fitted curve in the direction sought with a large enough effect in the repeat runs; an effect the other way counts as inactive or inconclusive;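 further: compound exposure lasted 16 hr before ATP read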; further: potency means the concentration at half of the fitted maximal effect)
Summary of the method: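 CHO cells carrying TET-inducible ROR and RORE-luciferase reporter, plated 5 hr, then dosed with compound plus doxycycline. After 16 hr at 37 C, viability read as intracellular ATP by CellTiter-Glo luminescence.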

[15] = qHTS assay for small molecule agonists of the antioxidant response element (ARE) signaling pathway measured by Nrf2-dependant transcriptional activity - cell viability counter screen (AID 720653; active means well fitted curve in the direction sought with a large enough effect in the repeat runs; an effect the other way counts as inactive or inconclusive); settings: ARE-bla HepG2 viability, CellTiter-Glo ATP luminescence, 16 h; max response: stronger effect = lower value
Summary of the method: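 ARE-bla HepG2 cells (2,000/well) rested 5 hrs at 37C/5% CO2, then exposed to compounds in DMSO for 16 hrs. Viability was read in the same wells as intracellular ATP by luminescence, 30 min at room temperature after reagent addition.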

[16] = qHTS assay for cell viability of HEK293 cells (AID 743288); settings: ATP luminescence (CellTiter-Glo), 18 h; max response: stronger effect = lower value; further: nearly all actives have a fitted effect of over 50% in size
Summary of the method: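 Environmental chemicals tested in qHTS format against parental HEK293 cells; 18 h treatment, 37 C; read-out ATP luminescence (CellTiter-Glo), 30 min RT development.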

[17] = qHTS assay for cell viability of the p53RE-bla HCT-116 cell line (AID 743292); further: nearly all actives have a fitted effect of over 55% in size
Summary of the method: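 Quantitative high-throughput format: compounds in DMSO were pinned onto p53RE-bla HCT-116 cells (4,000/well) and incubated 16 h at 37 C. Total intracellular ATP, read by CellTiter-Glo luminescence, reflects viable cell number.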

| SMILES | outcome [1] | outcome [2] | Potency [3] | Potency [4] | Potency [5] | Potency [6] | max response [7] | parasite growth, % of DMSO control [8] | parasite growth remaining, % of DMSO control (lower = more inhibition) [9] | parasite growth, % of control (lower = inhibition) [10] | growth, % of control [11] | cell viability, % of control (lower = more cytotoxic) [12] | outcome [13] | Potency [14] | max response [15] | max response [16] | Potency [17] | Potency [7] |
| --- | --- | --- | --- | --- | --- | --- | --- | --- | --- | --- | --- | --- | --- | --- | --- | --- | --- | --- |
| Nc1nnc(-c2cccc(Cl)c2Cl)c(N)n1 | inactive | inactive | inactive | inactive | inactive | inactive | 5.45% (inactive) and 12.4% (inactive) | 93.8% | 98% | 104% | 98.1% | 86.5% |  |  |  |  |  |  |
| Nc1ccn([C@H]2CC[C@@H](CO)O2)c(=O)n1 | inactive | inactive | inactive |  | inactive | inactive | -9.19% (inactive) and 7.53% (inactive) | 114% | 115% | 74.1% | 176% | 251% | inactive | inactive | -1.33% (inactive) and -0.56% (inactive) | 3.55% (inactive) and 2.55% (inactive) | inactive |  |
| COc1cc2c(c(OC)c1OC)-c1ccc(OC)c(=O)cc1[C@@H](NC(C)=O)CC2 | inactive | inactive | inactive |  | inactive | inactive | -10.9% (inactive) and -1.99% (inactive) |  |  |  |  | 10.1% | inactive | inactive | -19.8% (inactive) and 13.5% (inactive) and -10.8% (inactive) | -13.3% (inactive) and -14.4% (inactive) and -4% (inactive) | inactive |  |
| NCCS(=O)(=O)O | inactive | inactive | inactive |  | inactive | inactive | -8.78% (inactive) and 22.4% (inactive) | 102% |  | 90.9% | 110% | 573% | inactive | inactive | 5.47% (inactive) | 10.5% (inactive) | inactive |  |
| Nc1c2c(nc3ccccc13)CCCC2 | inactive | inactive | inactive |  | inactive | inactive |  | 7.17% | 15.1% | 10.3% | 20.2% | 131% | inactive | inactive | -10.2% (inactive) | -20.1% (inactive) | inactive | 8.91 µM (active) |
| CC#C[C@]1(O)CC[C@H]2[C@@H]3CCC4=CC(=O)CCC4=C3[C@@H](c3ccc(N(C)C)cc3)C[C@@]21C | inactive | inactive | inactive | inactive | inactive | inactive |  | 7.43% |  | 11.9% | 6.33% | 6.18% | inactive |  | -29.2% (inactive) |  | inactive |  |
| Cn1cnc2c1c(=O)[nH]c(=O)n2C | inactive | inactive | inactive |  | inactive | inactive | -9.46% (inactive) and -3.09% (inactive) | 8.09% |  | 25.4% | 9% | 12.2% | inactive |  | 4.98% (inactive) | -4% (inactive) | inactive |  |
| CCC1(c2ccccc2)C(=O)NCNC1=O | inactive | inactive | inactive |  | inactive | inactive | 16.7% (inactive) and 25% (inactive) | 109% | 102% | 107% | 91% | 15.1% | inactive | inactive | 3.8% (inactive) and 3.23% (inactive) | -2.05% (inactive) and -6.21% (inactive) | inactive |  |
| Cc1cn([C@H]2C=C[C@@H](CO)O2)c(=O)[nH]c1=O | inactive | inactive | inactive | inactive | inactive | inactive | 12.3% (inactive) and 14% (inactive) | 325% [at 57.5 µM] |  | 140% [at 57.5 µM] | 618% [at 57.5 µM] | 82.4% [at 92.2 µM] | inactive | inactive | 6.12% (inactive) and 3.59% (inactive) and -11.2% (inactive) | -5.34% (inactive) and -4.2% (inactive) and -3.76% (inactive) | inactive |  |
| COc1ccc2[nH]cc(CCNC(C)=O)c2c1 | inactive | inactive | inactive | inactive | inactive | inactive | 6.15% (inactive) and 3.87% (inactive) | 89.5% and 101% | 107% and 104% | 89.3% and 83% | 79.2% and 70.9% | 132% | inactive | inactive | -10.7% (inactive) and -6.82% (inactive) and 8.47% (inactive) | -9.99% (inactive) and -9.18% (inactive) and -3.1% (inactive) | inactive |  |
| Clc1ccc(C(c2ccccc2Cl)C(Cl)Cl)cc1 (stereo not given) | inactive | inactive | inactive | inactive | inactive | inactive | -1.64% (inactive) and 6.44% (inactive) | 24.3% |  | 54.8% | 50.8% | 22.5% | inactive | 59.6 µM (active) | -18.3% (inactive) and -6.45% (inactive) |  |  |  |
| Cn1c(=O)c2c(ncn2C)n(C)c1=O | inactive | inactive | inactive |  | inactive | inactive | -4.77% (inactive) and 11.8% (inactive) | 91.2% | 96.6% | 81.8% | 103% | 150% | inactive | inactive | 6.29% (inactive) and 2.32% (inactive) | 0.413% (inactive) and -8.15% (inactive) | inactive |  |
| CC(C)C(=O)Nc1ccc([N+](=O)[O-])c(C(F)(F)F)c1 | inactive | inactive | inactive | inactive | inactive | inactive | -7.87% (inactive) and -5.86% (inactive) |  |  |  |  | 58% | inactive | inactive | -4.94% (inactive) and -9.28% (inactive) | -5.73% (inactive) and -15.5% (inactive) | inactive |  |
